Source: PubChem (National Center for Advancing Translational Sciences (NCATS))
The list is not random: actives were taken first. Their share in the collection is about 10%.
G9a inh: blocks human histone lysine methyltransferase G9a. G9a H3K9 monomethylation, AlphaScreen, 2 h. Potency, µM (top dose mostly 102 µM), for inactives: at the highest dose activity, negative = inhibition, most hits filed as inhibitors. actives 8.8% (n = 350,000); note: potency is the fitted concentration of half-maximal effect; % is set by controls: 0 for no effect and ±100 for the full control effect; nearly all actives have a fitted effect of over 75% in size
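AlphaScreen detection with an anti-monomethyl H3K9 antibody quantified product after a 2 h room-temperature reaction containing 500 nM biotinylated H3K9 peptide, 20 µM SAM and 20 nM enzyme, which had been preincubated 15 min with compound.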
CtBP-E1A blk: CtBP/E1A binding inhibition; AlphaScreen GST-E1A/His-CtBP binding, 1536-well; active compounds read low; activity change, % (concentration not given with the values); actives 0.49% (n = 340,000); AID 651724; in the data active = activity change below about -65%; inconclusive = mostly about -30% to -63%; note: % is set by controls: 0 for no effect and ±100 for the full control effect
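Homogeneous bead-based format: GST-tagged E1A captured on glutathione donor beads, His-tagged CtBP on nickel acceptor beads; compounds precede bead addition by 2 h at 37 °C.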
HP1b binding inh: inhibitors of HP1-beta chromodomain binding to methylated histone tails; AlphaScreen HP1-beta / biotin-H3K9me3 peptide binding; actives 0.56% (n = 390,000); Potency, µM (highest dose often 114 µM), inactives show top-dose activity change, negative = inhibition, actives largely listed as inhibitors; note: potency is the fitted concentration of half-maximal effect; nearly all actives have a fitted effect of over 70% in size
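Compound inhibition of the preformed complex between 50 nM HP1-beta and 50 nM biotinylated H3K9me3 peptide was read by AlphaScreen. Buffer was PBS pH 7.4 with 0.01% Tween-20. Incubations ran 30 min at room temperature, with 10 ug/mL donor/acceptor beads.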
Six1-Eya2 inh: Six1/Eya2 interaction inhibition. activity change, % (no concentration beside the values). AID 651725. actives 0.56% (n = 360,000). AlphaScreen GST-Six1/His-Eya2 binding, biochemical; active compounds read low. Q15475+O00167; in the data active = activity change below about -65%; inconclusive = mostly about -30% to -63%; note: % is set by controls: 0 for no effect and ±100 for the full control effect
Target sequence (O00167 whole entry, looked up): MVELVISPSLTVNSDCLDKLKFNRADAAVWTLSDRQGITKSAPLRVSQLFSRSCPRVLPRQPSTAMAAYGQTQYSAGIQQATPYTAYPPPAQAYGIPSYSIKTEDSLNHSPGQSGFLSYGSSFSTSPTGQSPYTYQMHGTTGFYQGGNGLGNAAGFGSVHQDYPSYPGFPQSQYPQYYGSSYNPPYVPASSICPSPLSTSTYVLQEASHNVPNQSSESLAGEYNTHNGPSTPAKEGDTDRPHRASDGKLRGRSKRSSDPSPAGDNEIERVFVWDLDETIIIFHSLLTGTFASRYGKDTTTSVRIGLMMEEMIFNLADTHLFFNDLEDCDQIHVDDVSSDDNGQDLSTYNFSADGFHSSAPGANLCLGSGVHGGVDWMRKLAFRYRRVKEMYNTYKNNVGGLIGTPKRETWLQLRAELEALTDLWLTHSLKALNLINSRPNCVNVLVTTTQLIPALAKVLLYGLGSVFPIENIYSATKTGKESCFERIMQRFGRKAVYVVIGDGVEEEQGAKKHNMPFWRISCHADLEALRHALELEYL
Target sequence (Q15475 whole entry, looked up): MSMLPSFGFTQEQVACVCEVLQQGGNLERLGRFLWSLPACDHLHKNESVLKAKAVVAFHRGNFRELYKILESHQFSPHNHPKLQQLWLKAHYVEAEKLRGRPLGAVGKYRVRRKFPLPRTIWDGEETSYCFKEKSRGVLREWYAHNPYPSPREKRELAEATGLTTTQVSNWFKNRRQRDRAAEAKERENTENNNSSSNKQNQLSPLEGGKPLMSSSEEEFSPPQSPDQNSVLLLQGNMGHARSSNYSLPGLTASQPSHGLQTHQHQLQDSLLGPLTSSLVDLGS
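GST-Six1 + His-Eya2 (5X stock: 250/500 nM); Tris pH 8.0, 300 mM NaCl, 0.05% BSA, 0.02% Tween 20; GSH donor/Ni acceptor beads; 1 h 37 °C dark; AlphaScreen readout.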
JMJD2A Tudor: JMJD2A Tudor domain (human) inhibition | AlphaScreen JMJD2A-Tudor / H3K4me3 peptide binding | Potency, µM (doses to about 114 µM), for inactives: top-dose activity change, negative = inhibition, hits mostly inhibitors | actives 4.4% (n = 390,000); note: potency is the fitted concentration of half-maximal effect; % is set by controls: 0 for no effect and ±100 for the full control effect; nearly all actives have a fitted effect of over 50% in size
BAZ2B inh: BAZ2B (human) inhibition; Q9UIF8; AlphaScreen BAZ2B-H3K14Ac peptide displacement; Potency, µM (highest dose often 114 µM), for the others: at the highest dose activity change, negative = inhibition, actives largely listed as inhibitors; actives 4.4% (n = 360,000); AID 504333; note: potency is the fitted concentration of half-maximal effect; % is set by controls: 0 for no effect and ±100 for the full control effect; nearly all actives have a fitted effect of over 60% in size
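AlphaScreen displacement of biotin-H3(5-23)K14Ac peptide (50 nM final) from BAZ2B (50 nM final) in PBS pH 7.4, 0.01% Tween-20; complex preformed 30 min RT, then compounds (top 110 uM) 30 min RT, beads 20 min dark.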
Active calls of the source: *; [ ] = remark or other dose. Unless noted, calls come from the whole dose curve; as a rule, active = well fitted inhibition curve with a large enough effect; inconclusive = small, poorly fitted or top-dose-only effect; inactive = no such curve, though single readings can be large or run the other way.

What do the screens show for `CCOC(=O)C1CCCN(Cc2cn3c(-c4cccc(Br)c4)nnc3s2)C1` (stereo not given)?
G9a inh: 7.2%[59 µM]; HP1b binding inh: 30.5%; JMJD2A Tudor: -12.3%; BAZ2B inh: inconclusive

How did O=C(CN1CCOCC1)Nc1nc2ccc(F)cc2s1 do in these assays?
G9a inh: 1.8%; CtBP-E1A blk: -5.1; HP1b binding inh: 6.6%; Six1-Eya2 inh: 7.9; JMJD2A Tudor: -7.3%; BAZ2B inh: -3.5%

Results for COc1ccc(CN(Cc2ccccc2)C(=O)c2cccc(C#N)c2)cc1COc1ccc(NC(C)=O)cc1 ?
HP1b binding inh: 38.2%; JMJD2A Tudor: -34.7%

How did O=C(CCc1ccccc1)N1CCN(c2ccccc2F)CC1 do in these assays?
G9a inh: 3.0%; CtBP-E1A blk: -3.2; HP1b binding inh: 35.4%; Six1-Eya2 inh: 1.2; JMJD2A Tudor: -12.0%; BAZ2B inh: -20.2%

Results for Cn1c(SCC(=O)c2ccccc2)nnc1C1COc2ccccc2O1 (stereo not given) ?
CtBP-E1A blk: 5.9; HP1b binding inh: 45.3%; Six1-Eya2 inh: 6.9; JMJD2A Tudor: -6.9%; BAZ2B inh: -0.5%

Results for Cc1cc(C)nc(-n2nc(C)c3c2NC(=O)CC3c2cccc(O)c2)n1 (stereo not given) ?
G9a inh: -3.2%[59 µM]; HP1b binding inh: 48.2%; JMJD2A Tudor: -2.0%; BAZ2B inh: -11.3%

How did O=C(C[C@@H]1C/C=C/CC[C@@H](Cc2ccc(F)cc2)C(=O)O[C@H](c2ccccc2)CNC1=O)NCCO do in these assays?
CtBP-E1A blk: -0.4; HP1b binding inh: 43.9%; Six1-Eya2 inh: -5.4; JMJD2A Tudor: 1.4%

Results for Cc1nc(SCC(=O)N2CC(=O)Nc3ccccc32)nc(C)c1C ?
G9a inh: 31.6µM*; CtBP-E1A blk: 3.8; HP1b binding inh: 29.7%; Six1-Eya2 inh: 1.2; JMJD2A Tudor: -13.1%; BAZ2B inh: 4.2%

Results for COc1cc(C2C(C(=O)c3cc4ccccc4o3)=C(O)C(=O)N2c2cc(C)on2)cc(OC)c1OC (stereo not given) ?
G9a inh: 44.7µM*; CtBP-E1A blk: -11.6; HP1b binding inh: 29.2%; Six1-Eya2 inh: -5.8; JMJD2A Tudor: -16.8%; BAZ2B inh: -28.3%[57.1 µM]

How did COc1cc(C(C[N+](=O)[O-])c2c(C)cc3ccccn23)ccc1O (stereo not given) do in these assays?
G9a inh: 31.6µM*; CtBP-E1A blk: -5.1; HP1b binding inh: inconclusive; Six1-Eya2 inh: -11.3; JMJD2A Tudor: inconclusive; BAZ2B inh: 28.2µM*

How did Cc1ccc2ccc(C(Nc3ccccc3)c3ccc(C(C)C)cc3)c(O)c2n1 (stereo not given) do in these assays?
CtBP-E1A blk: 0.0; Six1-Eya2 inh: -1.6

What do the screens show for `O=P(c1ccccc1)(c1ccccc1)c1nc(-c2ccc(Cl)cc2)oc1N1CCOCC1`?
G9a inh: inconclusive; CtBP-E1A blk: -2.0; HP1b binding inh: -29.6%; Six1-Eya2 inh: -3.3; JMJD2A Tudor: inconclusive; BAZ2B inh: 44.7µM*

How did COc1ccc(-c2ccc(N(C)C)cc2)cc1C1C2C=CCC(C)C2C(=O)N1Cc1ccccc1 (stereo not given) do in these assays?
HP1b binding inh: -24.3%; JMJD2A Tudor: 7.08µM*

How did COc1cccc(NC(=O)CNC(=O)c2ccc([N+](=O)[O-])cc2)c1 do in these assays?
G9a inh: -1.7%; CtBP-E1A blk: 2.3; HP1b binding inh: 32.4%; Six1-Eya2 inh: -2.2; JMJD2A Tudor: 1.4%; BAZ2B inh: -9.2%

What do the screens show for `O=C(Cn1c(NCCCO)nc2ccccc21)c1ccc(Cl)cc1Cl`?
G9a inh: 79.4µM*; CtBP-E1A blk: 1.7; HP1b binding inh: -1.9%; Six1-Eya2 inh: 0.9; JMJD2A Tudor: -25.3%; BAZ2B inh: -31.1%
